# Active and inactive are the calls of the source.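 Rule for the calls, unless noted: active = NADPH fluorescence slope more negative than the mean of all samples by about 3 SD, 99.7% confidence; inactive = the rest.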
# How the values were obtained:
# [1] = inhibitors of TNFa-induced NFkB p65 translocation, primary screen, imaging, HUVEC, MLSMR starter and 10KST1 sets (AID 438;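 active = inhibition above 20% together with a positive visual image hit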;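 note: compound added about 3h40 before a 20 min TNFalpha stimulation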;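 for inhibition: signal is the nuclear over cytoplasmic p65 intensity ratio per well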); settings: HUVEC TNFa-induced p65 nuclear translocation; cell count: measured here: nuclei count (cytotoxicity indicator), at 2.08 µM; inhibition: at 2 µM, stronger effect = higher value, 0% TNFa-plus-vehicle, 100% no-TNFa wells
# [2] = reduction of polyQ htt aggregates in cells – imaging, exon1htt(103Q)mCFP cells, high-content imaging, primary screen (AID 483;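 active = visual image review flags a hit and inhibition of aggregation exceeds 20%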;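 note: compound exposure lasted 3 days before fixation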;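 for nuclei count: percent of the per-plate median nuclei count of sample wells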); settings: exon1htt(103Q)mCFP cell line, aggregate imaging, at 2 µM; inhibition of aggregation: stronger effect = higher value; nuclei count: measured here: cell count, toxicity
# [3] = endothelial E-selectin expression blockers – imaging, HUVEC, immunofluorescence, MLSMR starter and 10KST1 sets, primary screen (AID 487;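 active = visually confirmed hit in the image check and inhibition above 20%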;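 for inhibition: signal is fraction of cell area covered by stained E-selectin grains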;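 for nuclei count: 100% = median nuclei count of all wells on the same plate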); settings: HUVEC TNFalpha-induced E-selectin immunofluorescence imaging, at 2 µM; inhibition: stronger effect = higher value; nuclei count: measured here: cell number, toxicity
# [4] = target: Voltage-gated potassium channel subunit beta-2 (Rattus norvegicus) (UniProt P62483); assay: inhibitors of rat Kvbeta2 reductase activity – biochemical, NADPH fluorescence, primary screen (AID 622;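 active = fluorescence slope higher than the sample average by over 3 SD, cut at about -0.22 in these data, passing the limit was not always enough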;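 note: slope of raw intensity against log time taken from 70 to 1610 s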); settings: recombinant KvBeta, 4-cyanobenzaldehyde reduction, at 10 µM, stronger effect = higher value
# [5] = target: Voltage-gated potassium channel subunit beta-2 (Rattus norvegicus) (UniProt P62483); assay: enhancers of rat Kvbeta2 NADPH turnover – biochemical, NADPH fluorescence, primary screen (AID 623); settings: Recombinant KvBeta, NADPH fluorescence decrease slope, 10 min; at 10 µM; stronger effect = lower value;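 note: fluorescence intensity change per second fitted from 20 to 320 s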
# [6] = target: Alpha-2C adrenergic receptor (Homo sapiens) (UniProt P18825); assay: compounds altering alpha2C-coupled GIRK flux – cell-based, HEK293 alpha2C/GIRK1/2, thallium flux, primary screen (AID 624;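 active = fluorescence slope after compound addition differing from the mean of all screened samples at 99.7% confidence, in either direction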;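 note: slope of fluorescence ratio to pre-addition baseline per second over 15 to 24 s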); settings: thallium flux BTC fluorescence, at 10 µM, actives lie on both sides
# [7] = blockers of RIG-like receptor reporter activation – cell-based, Sendai virus stimulus, luciferase, 10K MLSCN set, TLR/RLR signaling modifier project, primary screen (AID 602276;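 active = inhibition at or above 50% at 10 µM; inactive = inhibition below 50%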;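 note: firefly luciferase from ISG56 promoter only with Renilla not read in this screen; 0% = Sendai virus plus DMSO and 100% = medium plus DMSO without virus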); settings: HEK293 RL24 IRF3 luciferase reporter, at 10 µM, stronger effect = higher value
# [8] = TLR3 IRF3 reporter activation blockers – cell-based, poly I:C stimulus, luciferase, 10K MLSCN set, primary screen (AID 602277;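 active = inhibition of the reporter signal at or above 50%; inactive = inhibition below 50%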); settings: HEK293-TLR3 RL24 IRF3 luciferase reporter, at 10 µM, stronger effect = higher value
# [9] = Primary imaging screen for DUSP6 inhibitors that restore phospho-Erk in transfected HeLa cells, chemical complementation (AID 609;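 active = compounds giving at least 50% inhibition in the cell-based MKP-3 phosphatase rescue imaging test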;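 for inhibition: phospho-Erk level distribution per well compared with pooled transfected vehicle control wells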); settings: HeLa MKP-3 transfected, phospho-Erk imaging KS statistic, at 10 µM, cells stimulated with TPA for 15 min
# [10] = target: Dual specificity protein phosphatase 6 (Homo sapiens) (UniProt Q16828); assay: as above; settings: HeLa MKP-3 transfected, phospho-Erk imaging KS statistic; at 10 µM; stronger effect = higher value; cells stimulated with TPA for 15 min
# [11] = target: Muscarinic acetylcholine receptor M4 (Homo sapiens) (UniProt P08173); assay: M4-linked GIRK flux change, two-sided – cell-based, HEK293 M4/GIRK, thallium flux, BTC-AM, M4 allosteric agonist project, primary screen (AID 625;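 active = fluorescence slope after compound addition differing from the mean of all tested samples at 99.7% confidence, mostly higher but some lower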;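 note: thallium influx through GIRK channels coupled to M4 in HEK293 cells with BTC-AM dye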); settings: at 10 µM, actives lie on both sides
# [12] = inhibitors of larval lipid processing in zebrafish, primary screen, whole organism, PED6 fluorescence, gall bladder and intestine (AID 686;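 active = a full or partial loss of lipid-probe fluorescence in the fish gall bladder, intestine or both, judged by eye; inactive = no fluorescence loss, or compound toxic to the fish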;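 note: larvae 5 to 7 days old with five fish per well; signal comes from phospholipase A2 cleavage of quenched PED6 carried via bile; overnight exposure to compound and PED6 before scoring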); settings: Zebrafish larvae PED6 lipid processing, fluorescence scoring; screened at 20 µM (by protocol)
# [13] = loss of swimming-algae plug formation – whole organism, Chlamydomonas reinhardtii, WT vs cilia-less mutant, absorbance, 96-well, primary screen (AID 463189;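 active = inhibition at or above 50% relative to wild type and mutant plate controls; inactive = inhibition below 50%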;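 note: 0% = wild type cc124 cells in DMSO and 100% = ciliumless bld1 mutant cells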); settings: Chlamydomonas reinhardtii gravitaxis, OD600 absorbance, 2 days; at 10 µM; stronger effect = higher value
# Alpha-2C adrenergic receptor (Homo sapiens), sequence (P18825 whole entry, looked up): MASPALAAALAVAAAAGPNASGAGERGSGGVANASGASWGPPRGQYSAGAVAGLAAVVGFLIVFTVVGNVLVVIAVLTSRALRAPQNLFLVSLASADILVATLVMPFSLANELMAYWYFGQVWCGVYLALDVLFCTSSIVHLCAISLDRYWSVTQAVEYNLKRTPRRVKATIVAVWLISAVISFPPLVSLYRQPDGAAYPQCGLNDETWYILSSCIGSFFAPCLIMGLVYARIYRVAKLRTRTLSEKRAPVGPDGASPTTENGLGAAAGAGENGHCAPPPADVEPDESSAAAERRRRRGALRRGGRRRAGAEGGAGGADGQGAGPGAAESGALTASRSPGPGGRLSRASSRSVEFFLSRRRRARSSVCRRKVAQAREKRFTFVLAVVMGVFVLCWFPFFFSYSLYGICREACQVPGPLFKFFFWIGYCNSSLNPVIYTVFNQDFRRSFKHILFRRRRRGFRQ
# Voltage-gated potassium channel subunit beta-2 (Rattus norvegicus), sequence (P62483 whole entry, looked up): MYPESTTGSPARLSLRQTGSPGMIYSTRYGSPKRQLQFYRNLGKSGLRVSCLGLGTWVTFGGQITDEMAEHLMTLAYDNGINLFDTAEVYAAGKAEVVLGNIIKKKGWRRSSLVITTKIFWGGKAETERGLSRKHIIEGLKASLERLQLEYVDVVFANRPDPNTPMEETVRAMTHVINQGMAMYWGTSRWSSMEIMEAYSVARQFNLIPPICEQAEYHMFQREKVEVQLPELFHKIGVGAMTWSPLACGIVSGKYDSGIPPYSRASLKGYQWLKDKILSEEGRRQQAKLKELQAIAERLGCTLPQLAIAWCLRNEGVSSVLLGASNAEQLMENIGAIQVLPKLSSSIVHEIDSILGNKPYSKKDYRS
# Muscarinic acetylcholine receptor M4 (Homo sapiens), sequence (P08173 whole entry, looked up): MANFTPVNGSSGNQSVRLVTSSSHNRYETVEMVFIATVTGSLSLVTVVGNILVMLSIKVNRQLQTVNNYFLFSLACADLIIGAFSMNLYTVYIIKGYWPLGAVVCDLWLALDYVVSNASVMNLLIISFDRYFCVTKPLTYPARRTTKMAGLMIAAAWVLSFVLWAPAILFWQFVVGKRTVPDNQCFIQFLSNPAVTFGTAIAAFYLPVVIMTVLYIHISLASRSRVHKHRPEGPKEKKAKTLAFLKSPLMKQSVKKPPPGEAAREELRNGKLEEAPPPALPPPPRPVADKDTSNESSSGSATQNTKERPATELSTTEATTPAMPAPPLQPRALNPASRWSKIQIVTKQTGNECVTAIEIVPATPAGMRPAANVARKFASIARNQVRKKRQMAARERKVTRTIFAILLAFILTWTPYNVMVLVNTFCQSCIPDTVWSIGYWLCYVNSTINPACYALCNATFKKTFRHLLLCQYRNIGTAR
# Dual specificity protein phosphatase 6 (Homo sapiens), sequence (Q16828 whole entry, looked up): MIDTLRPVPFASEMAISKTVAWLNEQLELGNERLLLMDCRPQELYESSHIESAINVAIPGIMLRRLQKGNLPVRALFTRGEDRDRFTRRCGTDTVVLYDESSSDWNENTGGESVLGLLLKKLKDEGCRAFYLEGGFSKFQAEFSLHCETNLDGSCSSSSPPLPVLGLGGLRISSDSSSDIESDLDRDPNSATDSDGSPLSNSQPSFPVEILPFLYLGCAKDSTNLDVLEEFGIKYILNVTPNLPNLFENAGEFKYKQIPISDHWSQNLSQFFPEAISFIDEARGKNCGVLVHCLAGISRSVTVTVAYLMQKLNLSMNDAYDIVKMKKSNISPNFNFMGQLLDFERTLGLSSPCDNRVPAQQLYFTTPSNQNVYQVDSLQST
Compound,cell count [1],inhibition [1],inhibition of aggregation [2],nuclei count [2] [%],inhibition [3],nuclei count [3] [%],fluorescence slope [4],NADPH fluorescence slope [5],slope [6],inhibition [7],inhibition [8],z-score ([9]; measured here: cell density z-score),z-score ([9]; measured here: nuclear c-Myc green intensity z-score),"z-score ([9]; measured here: nuclear pErk red intensity z-score, stronger effect = higher value)",inhibition [10],fluorescence slope [11],outcome [12],inhibition [13]
CCOC(=O)c1sc2nc(N3CCCC3)c3c(c2c1N)CC(C)(C)OC3,410,2.7% (inactive),-0.3% (inactive),105,-22.4% (inactive),103,-0.302 (inactive),-1.6e-05 (inactive),0.0041 (inactive),-5.95% (inactive),2.54% (inactive),–,–,–,–,–,–,–
CCn1c(C(C#N)/C(=N\S(=O)(=O)c2cccs2)c2ccccc2)nc2ccccc21 (stereo unspecified),694,25.4% (active),-17.3% (inactive),94.2,-188% (inactive),119,-0.493 (inactive),-3.2e-06 (inactive),0.00669 (inactive),10.5% (inactive),40.9% (inactive),–,–,–,–,–,–,–
CCOCC(=O)Nc1sc2c(c1C(=O)OCC)CCCC2,300,-1.6% (inactive),16.6% (inactive),65.8,-39.3% (inactive),116,-0.347 (inactive),-5.2e-05 (inactive),0.00551 (inactive),9.19% (inactive),14% (inactive),–,–,–,–,–,–,–
COC(=O)c1c(-n2cnnn2)sc(C)c1C,504,-4.7% (inactive),–,–,–,172,-0.421 (inactive),-4.5e-05 (inactive),–,–,–,-0.751,1.91,1.76,-2.29% (inactive),0.00518 (inactive),inactive,-6.11% (inactive)
Cn1cc(C2NC(=O)c3c(sc4c3CCCC4)N2)c2ccccc21 (stereo unspecified),561,9.2% (inactive),17.3% (inactive),98.8,-37.2% (inactive),112,-0.384 (inactive),3.8e-05 (inactive),0.00476 (inactive),2.79% (inactive),21.2% (inactive),–,–,–,–,–,–,–
CC(c1ccccc1)n1cnc2ccccc21 (stereo unspecified),590,-2.5% (inactive),17.1% (inactive),94.1,-48% (inactive),148,-0.364 (inactive),-6.9e-05 (inactive),0.00531 (inactive),7.98% (inactive),19% (inactive),–,–,–,–,–,–,–
CCCCc1c(O)nc(N2CCN(Cc3ccccc3)CC2)[nH]c1=O,402,-2.5% (inactive),9.1% (inactive),97.1,-61% (inactive),101,-0.343 (inactive),-4.3e-05 (inactive),0.0053 (inactive),12.1% (inactive),13.6% (inactive),–,–,–,–,–,–,–
Cc1cc2ccccn2c1C(=O)c1ccncc1,602,-0.6% (inactive),11.7% (inactive),77.4,-1.7% (inactive),111,-0.62 (inactive),9.9e-07 (inactive),0.00577 (inactive),11% (inactive),-0.108% (inactive),–,–,–,–,–,–,–
O=C(Nc1ccc2c(c1)nc1n2CCN(Cc2ccccc2)C1)c1cccs1,420,-13.3% (inactive),6.4% (inactive),89.3,11.1% (inactive),73.9,-0.461 (inactive),-0.000271 (inactive),0.00505 (inactive),-17.8% (inactive),-84.2% (inactive),–,–,–,–,–,–,–
CCOC(=O)C(C)(C)Sc1nc2c(cnn2-c2ccc(C)cc2)c(=O)[nH]1,387,-1.6% (inactive),-13.4% (inactive),106,-44.8% (inactive),106,-0.626 (inactive),-2.5e-05 (inactive),0.00578 (inactive),9.78% (inactive),34% (inactive),–,–,–,–,–,–,–
CN1CCCC(OC(=O)c2ccc3c(c2)OCCO3)C1 (stereo unspecified),214,-1.4% (inactive),23.1% (inactive),102,-1% (inactive),70.3,-0.418 (inactive),-6.9e-05 (inactive),0.00576 (inactive),-0.0614% (inactive),-12.6% (inactive),–,–,–,–,–,–,–
CCOc1ccccc1C1C(C(=O)Nc2ccc(OC)cc2)=C(C)Nc2nc(CCCO)nn21 (stereo unspecified),659,-0.3% (inactive),-30.8% (inactive),116,-35.4% (inactive),118,-0.443 (inactive),-2.8e-05 (inactive),0.00548 (inactive),-0.537% (inactive),17.2% (inactive),–,–,–,–,–,–,–
Cc1ccnc(SCCn2c(N3CCN(Cc4ccccc4)CC3)nc3c2c(=O)[nH]c(=O)n3C)n1,665,-22.3% (inactive),0.8% (inactive),120,-36.7% (inactive),96.2,-0.542 (inactive),-3.1e-05 (inactive),0.00641 (inactive),-0.348% (inactive),0.626% (inactive),–,–,–,–,–,–,–
Cc1ccc(C)c2[nH]c(=O)c(CN(CCN3CCCC3)C(=O)Nc3cccc(Cl)c3)cc12,562,-4.7% (inactive),13.8% (inactive),67.7,-35.9% (inactive),94.3,-0.544 (inactive),-6.8e-05 (inactive),0.00448 (inactive),-139% (inactive),78.9% (active),–,–,–,–,–,–,–
O=C(NCc1ccccc1)c1ccc(OC2CSC2)cc1,655,-30.1% (inactive),9.3% (inactive),97.9,-45.7% (inactive),108,-0.486 (inactive),-4.6e-05 (inactive),0.00606 (inactive),-8.59% (inactive),-14.1% (inactive),–,–,–,–,–,–,–
